Results reported in PubChem BioAssay AID1117359 (Southern Research Institute, 2015).
Among all 1,500 compounds or so, about 460 (31%) were called active. Not all results are given here. Results with a measured potency or affinity are listed apart. Unmarked numbers belong to inactive results.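 The calls were made as follows: active = viability at or below 80% at any tested concentration, marking the compound as toxic; inactive = the rest.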

assay: THP-1 cell cytotoxicity, dose response, cytotoxicity control for Vif-APOBEC3G degradation inhibitor project, THP-1 cells (AID 1117359); settings: THP-1 viability, CellTiter-Glo luminescence, 72 h; series mostly up to 40 µM; viability: at the top concentration

| Structure (SMILES) | viability [%] | outcome |
| --- | --- | --- |
| CC(C)Cc1cc(C(=O)Nc2cccc(O)c2)no1 | 85.4 | – |
| COc1ccc(S(=O)(=O)N2CCOC2CNC(=O)C(=O)NCc2ccccn2)cc1 (stereo not given) | 80.3 | – |
| Cc1csc(=O)n1CC(=O)OCC(=O)c1ccc(Br)cc1 | 110 | – |
| O=C(O)/C=C/C(=O)NNc1ncnc2ccccc12 | 93.2 | – |
| C=CCn1c(SCC(=O)c2c(N)n(C)c(=O)n(C)c2=O)nnc1-c1ccccc1F | 80.2 | – |
| COc1ccc2c(=O)c3c(=O)n(-c4ccc(C)cc4)c(-c4ccccc4)nc3oc2c1 | 105 | – |
| COc1ccc(CNc2nc3ccccc3n2C)c(O)c1 | 81.6 | – |
| O=[N+]([O-])c1ccc(N/N=C/c2ccc(O)c(O)c2O)c(S(=O)(=O)N2CCOCC2)c1 | 88.3 | – |
| Cc1nnc(SCC(=O)N2CCN(c3ccccc3)CC2)n1C1CC1 | 111 | – |
| CCOC(CCNC(=O)c1cn(C)c(=O)c2c1c1ccccc1n2C)OCC | 87.9 | – |
| O=CN/C=C/c1cc(O)ccc1O | 93.7 | – |
| Oc1ccc(/C=C/c2cnccn2)cc1 | 103 | – |
| CC1CN(C(=O)COC(=O)Cc2ccc(Cl)cc2)CC(C)O1 (stereo not given) | 95.3 | – |
| CCN(CC(=O)Nc1c(F)cccc1F)C(=O)CSC(=S)N1CCCC1 | 106 | – |
| O=c1[nH]c2ccccc2c(O)c1-[n+]1ccccc1 | 105 | – |
| CCc1ccc2c(CN3CCC(C(=O)OC)CC3)cc(=O)oc2c1 | 101 | – |
| Cc1ccc(CNC(=O)COc2ccc3c(c2)CCC3)cc1 | 106 | – |
| CCn1c(SCC(=O)OC)nc2sc3c(c2c1=O)CCC3 | 91.2 | – |
| Cc1cc(SCC(=O)NCCCN2CCCC2=O)nc2ccccc12 | 108 | – |
| Cc1cc2c(c(=O)o1)C(c1ccc([N+](=O)[O-])o1)C(C#N)=C(N)O2 (stereo not given) | 106 | – |
| CC1CN(S(=O)(=O)c2cc(C(=O)NCc3ccncc3)ccc2Cl)CC(C)O1 (stereo not given) | 103 | – |
| CN(C)c1ccc(NC(=O)Nc2cccc(Cl)c2)cc1 | 84.4 | – |

| Structure (SMILES) | viability [%] | outcome |
| --- | --- | --- |
| CCN(CC(=O)Nc1ccc(NC(C)=O)cc1)C(=O)C1CCCC1 | 121 | – |
| COC(=O)C1CCN(c2ccc([N+](=O)[O-])cc2)CC1 | 85.4 | – |
| C=CCc1c(C)nc2c(C(=O)O)cnn2c1C | 105 | – |
| CC1(C)CCC(=O)c2ccccc21 | 87.5 | – |
| O=S(=O)(O)c1cc(O)c2cc(Nc3ccccc3)ccc2c1 | 86 | – |
| Cn1cc(/C=C/C(=O)N2CCCC(C(=O)c3cccc(C(F)(F)F)c3)C2)cn1 (stereo not given) | 95.5 | – |
| CC1(C)C2CCC1(C)C(OC(=O)C[n+]1ccccc1)C2 (stereo not given) | 101 | – |
| CN1CCN(S(=O)(=O)Cc2ccc(Cl)cc2)CC1 | 90.8 | – |
| CN1CCN(C2=C(Cl)C(=O)C(c3cnc(N4CCCCC4)s3)=C(Cl)C2=O)CC1 | 100 | – |
| O=C1C(Cl)=C(N2CCCCC2)C(=O)C(Cl)=C1c1cnc(N2CCCCC2)s1 | – | inactive |
| CN(C)c1ncc(C2=C(Cl)C(=O)C(N3CCCC3)=C(Cl)C2=O)s1 | 89.6 | – |
| CCn1c(CNC(=O)Cc2ccc(OC)cc2)nnc1SCC(=O)Nc1ccc(C(=O)O)cc1 | 90 | – |
| Cc1cc(O)c(Oc2cc(C)cc(O)c2O)c(O)c1 | 99.7 | – |
| Cc1nc(NCc2ccccc2)c2cc[nH]c2n1 | 88.9 | – |
| COc1ccc2c(c1)n([O-])c1c([n+]2=O)CCC1 | 98.7 | – |
| CC(C)C(NC(N)=O)C(=O)NC1CCCCC1 (stereo not given) | 86.8 | – |
| CN(CC(=O)Nc1cccc(F)c1)C(=O)c1cc(-c2ccco2)nc2ccccc12 | 96.6 | – |
| CCc1ccccc1NNC(=O)CCc1ccccc1 | 90 | – |
| Cn1cnnc1SCC(=O)Nc1ncc([N+](=O)[O-])s1 | 96.2 | – |
| C=C(C)C(=O)Nc1cccc(C2=NOC3(C2)C[C@@H](C(N)=O)N(C(=O)CCCCC)C3)c1 (stereo not given in full) | 99.8 | – |
| CCOC(=O)C1=C(COC(=O)/C=C/c2ccco2)NC(=O)NC1C (stereo not given) | 96.1 | – |
| Cc1ccc(NC(=O)CN2C(=O)N/C(=C/c3ccco3)C2=O)cc1 | 106 | – |

| Structure (SMILES) | viability [%] | outcome |
| --- | --- | --- |
| C=CC1=C(C(=O)O)N2C(=O)C(NC(=O)Cc3ccccc3)C2SC1 (stereo not given) | 97.8 | – |
| Cc1cc(C(=O)NCCCN2CCCC2=O)no1 | 111 | – |
| CCOC(=O)C1=C(c2ccccc2)NC(=O)NC1c1cc(Cl)c(O)c(OC)c1 (stereo not given) | 101 | – |
| Cc1nc(-c2noc(-c3ccccc3Cl)n2)c(C(F)(F)F)o1 | 86.2 | – |
| COc1cccc(CC(=O)N2CCCC(CO)(Cc3ccc(F)cc3F)C2)c1 (stereo not given) | 80.7 | – |
| COc1ccc(/C=N/NC(=O)CN2CCN(Cc3ccccc3)CC2)cc1Br | 101 | – |
| O=C(COc1ccc([N+](=O)[O-])cc1)NC(C(=O)O)C(O)c1cccc([N+](=O)[O-])c1 (stereo not given) | 99.7 | – |
| COc1cc(NC(=O)CSCC(=O)N(C)C2CCCCC2)cc(OC)c1 | 89.8 | – |
| O=C(O)COc1ccc2c(c1)O/C(=C\c1ccco1)C2=O | 105 | – |
| O=C(NC(=O)N1CCN(c2ccc([N+](=O)[O-])cn2)CC1)c1c(Cl)cccc1Cl | 106 | – |
| CC(C)(C)OC(=O)N1CCN(c2ccc([N+](=O)[O-])cc2)CC1 | 93.8 | – |
| CCc1ccccc1NC(=S)N(Cc1ccc(OC)cc1)CC1CCC(C(=O)O)CC1 (stereo not given) | 101 | – |
| O=C(Cn1c(NCCO)nc2ccccc21)NCC(F)(F)F | 99.8 | – |
| COc1cc(C(=O)NNC(=S)NCc2ccco2)cc(OC)c1OC | 84 | – |
| Cc1ccc(C(=O)N/C(=C/c2cccnc2)C(=O)NCc2ccco2)cc1 | 99 | – |
| Cc1ccc(C(CC(=O)NCc2ccco2)c2ccccc2)c(O)c1 (stereo not given) | 91.1 | – |
| O=C(O)CSc1c2c(nc3cc(C(=O)Nc4cccc(C(F)(F)F)c4)ccc13)CCC2 | 103 | – |
| COc1cc(/C=C2/C(=O)c3cccc([N+](=O)[O-])c3C2=O)c(Br)cc1O | 106 | – |
| CCN(CC)c1ccc(NC(=O)CCS(=O)(=O)c2ccc(Br)cc2)c(C)c1 | 91.6 | – |
| CCOC(=O)C(C)N1C(=O)S/C(=C\c2ccc(-c3ccccc3C(=O)O)o2)C1=O (stereo not given) | 93.5 | – |
| CCN(CC)Cc1cc(O)c(CN(CC)CC)cc1O | 94.7 | – |
| CNC[C@H](O)c1ccc(O)c(O)c1 | 92.2 | – |

| Structure (SMILES) | viability [%] | outcome |
| --- | --- | --- |
| COc1cccc(NC(=O)CSc2nnc(-c3ccco3)c(-c3ccco3)n2)c1 | 97 | – |
| CCOC(=O)CNc1nc2ccccc2n2c(C)nnc12 | 96.8 | – |
| COc1cc(NCCCNC(C)C)c2nccc(C)c2c1 | 85.1 | – |
| COc1cc(CC(=O)NCC(C)(C)N2CCOCC2)cc(OC)c1OC | 103 | – |
| C[C@H](NC(=O)c1ccco1)C(=O)Nc1cccc([N+](=O)[O-])c1 | 99.8 | – |
| COc1ccc(OC)c(N2C(=O)[C@@H]3C(c4ccccc4Cl)=NO[C@@H]3C2=O)c1 | 96 | – |
| CCN(C(=O)CN1CCN(c2ccc(O)cc2)CC1)c1c(N)n(Cc2ccccc2)c(=O)[nH]c1=O | 102 | – |
| COC1=C(Br)C(=O)c2nc(C)ccc2C1=O | 89.4 | – |
| CCOc1cccc(=O)c2c(C)n(CC(=O)c3ccccc3)c(C)c12 | 84.6 | – |
| COc1ccc(CNS(=O)(=O)c2cc(Br)cc3c2N(C(C)=O)C(C)C3)cc1 (stereo not given) | 94.4 | – |
| Cc1[nH]n(-c2nc(-c3ccccc3F)cc(=O)[nH]2)c(=O)c1CCO | 93.4 | – |
| COc1cc2ccccc2cc1C(=O)N1CCN(c2ccccc2O)CC1 | 87.3 | – |
| O=[N+]([O-])c1ccc2c(c1)S(=O)c1ccccc1-2 (stereo not given) | 102 | – |
| C/C(=N\Nc1ccc([N+](=O)[O-])cc1[N+](=O)[O-])c1cc2c(ccc3ccccc32)oc1=O | 108 | – |
| CC1=Nc2cccc3cccc(c23)N1 | 97 | – |
| CCS(=O)(=O)N1CCN(C(=O)c2cccc3ccccc23)CC1 | 91 | – |
| O=c1c(O)cccc2cc(O)c(O)c(O)c12 | 91.7 | – |
| CC12CCC(C(=O)Nc3ccc(Br)cn3)(OC1=O)C2(C)C (stereo not given) | 99.9 | – |
| COc1ccc(S(=O)(=O)N2CCC(C(=O)NCc3cccnc3)CC2)cc1Cl | 96 | – |
| O=C(Nc1ccc(C(=O)N2CCOCC2)cc1)c1ccccc1[N+](=O)[O-] | 84.2 | – |
| O/C=c1\ccc2cccc3nc(C(F)(F)F)nc1c23 | 102 | – |
| Cc1ccc(C)c(NC(=S)NCc2ccccc2)c1 | 95.1 | – |

| Structure (SMILES) | viability [%] | outcome |
| --- | --- | --- |
| Cc1ccc(C(=O)NNS(=O)(=O)c2ccccc2[N+](=O)[O-])cc1 | 94.8 | – |
| CN(C)c1ccc(N2C(=O)CSC2=S)cc1 | 104 | – |
| CC(C)C(C)NC(=O)COc1ccc(S(=O)(=O)N2CCOCC2)cc1Cl (stereo not given) | 95.4 | – |
| O=C1CC(Nc2ccc(N3CCOCC3)cc2)C(=O)N1CCc1ccccc1 (stereo not given) | 87.8 | – |
| O=C(CNC(=O)c1ccc(Cl)cc1Cl)OCc1nnc(-c2ccccc2Br)o1 | 95.6 | – |
| CCOC(=O)/C=C1\SC(C)C(=O)N1CC(=O)N(CCC#N)c1ccccc1 (stereo not given) | 90.8 | – |
| CC(C)CC(NC(=O)/C(=C/c1ccco1)NC(=O)c1ccc(Br)o1)C(=O)O (stereo not given) | 101 | – |
| CCC(C)(C)NC(=O)C(c1ccc(F)cc1)N(Cc1ccco1)C(=O)c1cnccn1 (stereo not given) | 92.5 | – |
| O=C(Cc1csc(N2CCOCC2)n1)N/N=C/c1ccc(O)c(O)c1O | 108 | – |
| O=C(CCN1CCN(c2ccccc2)CC1)N/N=C/c1ccc(O)c(O)c1O | 102 | – |
| CC1CCCN(CC(O)CN2CCN(CC(O)CN3CCCC(C)C3)C(C)C2)C1 (stereo not given) | 101 | – |
| COC(=O)c1ccccc1NC(=O)CCS(=O)(=O)c1ccc(Br)cc1 | 87.6 | – |
| COc1cccc(NC(=O)CN(C)C(=O)CCCc2nc3ccccc3s2)c1 | 101 | – |
| COC(=O)C1=C(O)/C(=C\c2ccc(CNC(=O)C(=O)Nc3ccc(C)c(C)c3)o2)N=C1C | 95.5 | – |
| Cc1cn(C2CCCCO2)c(=O)[nH]c1=O (stereo not given) | 107 | – |
| O=C(CCCN1C(=O)/C(=C\c2ccco2)SC1=S)Nc1ccc2ccccc2c1 | 80.9 | – |
| CC(=C\c1ccco1)/C=C1/SC(=S)N(CC(=O)O)C1=O | 110 | – |
| COc1ccc(NC(=O)c2cccnc2C(=O)O)c(OC)c1 | 103 | – |
| COC(=O)c1ccccc1NC(=O)CNC(=O)c1ccc(OC)cc1 | 82.8 | – |
| COc1ccc(CNC(=O)c2sc3nc4c(c(C(F)(F)F)c3c2N)CCC4)cc1OC | 96.3 | – |
| O=C(O)c1c2c(nc3ccc(Cl)cc13)CCC2 | 99.5 | – |
| Cc1ccc(C(c2nnnn2CC2CCCO2)N2CCN(C)CC2)cc1 (stereo not given) | 107 | – |
